The source of these data is PubChem BioAssay (Tox21).

Inconclusive results are not listed. Where a call stands in place of a potency, no number is given. Calls of active or inactive are those of the source. Calls follow the shape of the full dose curve.

In the assay the target is Beta-2 adrenergic receptor (Homo sapiens) (UniProt P07550). Description: Adrenergic beta2 receptor (ADRB2) small molecule agonists, cell-based qHTS assay (AID 1963593). To be noted: CHO-ADRB2 cells, cAMP HTRF, 30 min; series mostly up to 92.4 µM. Put shortly:
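CHO cells stably over-expressing ADRB2 were plated overnight at 37C, then dosed with compounds plus a stimulation mix containing 100uM IBMX and 25uM Ro-20-1724 for 0.5hr at room temperature. cAMP was measured by HTRF competition, 1hr.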
A general note: Quantitative high-throughput screening tests each substance at several concentrations.
Potency is read from the fitted curve at half-maximal effect.

Sequence of Beta-2 adrenergic receptor (Homo sapiens) (P07550 whole entry, looked up): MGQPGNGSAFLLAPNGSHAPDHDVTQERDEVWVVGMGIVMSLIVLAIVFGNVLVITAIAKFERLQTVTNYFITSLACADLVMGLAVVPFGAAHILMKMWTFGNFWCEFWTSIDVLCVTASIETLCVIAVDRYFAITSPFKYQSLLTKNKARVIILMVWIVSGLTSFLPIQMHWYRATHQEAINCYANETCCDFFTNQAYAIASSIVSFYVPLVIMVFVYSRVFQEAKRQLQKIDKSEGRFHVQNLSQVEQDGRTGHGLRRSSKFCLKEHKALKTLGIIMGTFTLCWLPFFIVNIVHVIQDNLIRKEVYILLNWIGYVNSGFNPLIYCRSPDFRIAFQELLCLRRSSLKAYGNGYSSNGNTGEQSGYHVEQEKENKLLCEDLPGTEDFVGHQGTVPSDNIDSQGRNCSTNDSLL

Regarding `COC(=O)C(c1ccccc1)C1CCCCN1` (stereo not drawn), the Potency result was “inactive”.

Take `CC(C)[C@@H](Nc1ccc(C(F)(F)F)cc1Cl)C(=O)OC(C#N)c1cccc(Oc2ccccc2)c1` (stereo partly drawn): the Potency entry is “inactive”.

On to `CCCCP(CCCC)CCCC`, for which the Potency result was “inactive”.

For `CC1(C)[C@H](C=C(Cl)Cl)[C@@H]1C(=O)O[C@@H](C#N)c1cccc(Oc2ccccc2)c1`, the Potency result was “inactive”.

On to `O=C(O)CC(Cl)C(=O)O` (stereo not drawn), for which the Potency entry is “inactive”.

With `COc1ccc(-c2ccccc2)cc1NNC(=O)OC(C)C`, the Potency result is “inactive”.

Turning to `CCOP(=S)(OCC)SCSP(=S)(OCC)OCC`, the Potency entry was “inactive”.

Regarding `CCOP(=S)(OCC)Oc1cc(C)nc(N(CC)CC)n1`, the Potency entry is “inactive”.

Consider `C[C@]12CC[C@@H]3c4ccc(OC(=O)N(CCCl)CCCl)cc4CC[C@H]3[C@@H]1CC[C@@H]2O`, for which the Potency entry is “inactive”.

In the case of `O=S1(=O)OCCO1`, the Potency result was “inactive”.

As for `CCOP(=S)(OCC)Oc1ccc(S(C)=O)cc1` (stereo not drawn), the Potency result was “inactive”.

For `CCOC(=O)OC1=C(c2cc(C)ccc2C)C(=O)NC12CCC(OC)CC2` (stereo not drawn), the Potency entry was “inactive”.

Consider `CO/C=C(/C(=O)OC)c1ccccc1COc1cccc(C(F)(F)F)n1`, for which the Potency entry is “inactive”.

As for `O=C(OC1CCCCC1)c1ccccc1C(=O)OC1CCCCC1`, the Potency result was “inactive”.

As for `CN/C(=N\[N+](=O)[O-])NCc1cnc(Cl)s1`, the Potency entry is “inactive”.

With `CN(C)[C@@H]1C(=O)C(C(N)=O)=C(O)[C@@]2(O)C(=O)C3=C(O)c4c(O)ccc(Cl)c4[C@@](C)(O)[C@H]3C[C@@H]12`, the Potency result is “inactive”.

As for `O=C(NC(O)C(Cl)(Cl)Cl)NC(O)C(Cl)(Cl)Cl` (stereo not drawn), the Potency entry was “inactive”.

On to `COP(N)(=S)Oc1ccccc1C(=O)OC(C)C` (stereo not drawn), for which the Potency entry was “inactive”.

Take `CCCSP(=S)(OCC)Oc1ccc(Cl)cc1Cl` (stereo not drawn): the Potency result is “inactive”.

In the case of `O=C(O)C(F)(F)C(F)(F)C(F)(F)C(F)(F)C(F)(F)F`, the Potency entry is “inactive”.

Regarding `CCNP(=S)(OC)O/C(C)=C/C(=O)OC(C)C` (stereo not drawn), the Potency entry was “inactive”.

For the compound `O=C(N[C@H]1CN2CCC1CC2)c1ccc2c(c1)OCCO2`, the Potency result is “inactive”.

For the compound `Cc1c([N+](=O)[O-])c(C)c([N+](=O)[O-])c(C(C)(C)C)c1[N+](=O)[O-]`, the Potency result is “inactive”.

Turning to `CCS(=O)(=O)CCSP(=O)(OC)OC`, the Potency result is “inactive”.

Regarding `CNP(=O)(OC)Oc1ccc(C(C)(C)C)cc1Cl` (stereo not drawn), the Potency entry is “inactive”.

With `NC(=O)C(Cl)(Cl)Cl`, the Potency result is “inactive”.

Take `C[N+]1(C)[C@@H]2CC[C@H]1CC(OC(=O)C(CO)c1ccccc1)C2` (stereo partly drawn): the Potency result was “inactive”.

For the compound `CCC1CCC(=O)O1` (stereo not drawn), the Potency result was “inactive”.

`C#CC1(O)CCCCC1`: the Potency entry is “inactive”.

For `[CH3][Hg][Cl]`, the Potency entry was “inactive”.

For `Nc1ccc2c(c1)Cc1ccccc1-2`, the Potency entry was “inactive”.

For the compound `Clc1ccc(C(OCCN2CCCCC2)c2ccccc2)cc1` (stereo not drawn), the Potency result was “inactive”.

For `C[C@H](N)[C@H](O)c1ccc(O)c(O)c1`, the Potency is 7.5 µM (active).

As for `c1cc[n+]2c(c1)-c1cccc[n+]1CC2`, the Potency result was “inactive”.

For the compound `CCC1(CC)C(=O)N=C(O)NC1=O`, the Potency entry is “inactive”.

As for `C=C(C)[C@H]1CN[C@H](C(=O)O)[C@H]1CC(=O)O`, the Potency result was “inactive”.

On to `CCSCc1ccccc1OC(=O)NC`, for which the Potency result is “inactive”.

As for `CNC(=O)Oc1ccccc1C(C)C`, the Potency result is “inactive”.

`C[C@@H](N)[C@@H](O)c1ccccc1`: the Potency result was “inactive”.

On to `CCSC(C)CC1CC(=O)C(/C(CC)=N/OC/C=C/Cl)=C(O)C1` (stereo not drawn), for which the Potency entry was “inactive”.

As to `N#Cc1cc(I)c(O)c(I)c1`, the Potency result is “inactive”.

With `Clc1ccc(C2(Cn3cncn3)CC(Br)CO2)c(Cl)c1` (stereo not drawn), the Potency entry was “inactive”.

Turning to `CCCCc1ccccc1`, the Potency entry was “inactive”.
